# Assay outcomes as filed in PubChem.
# DT40 TDP1 no CPT = qHTS for Inhibitors of human tyrosyl-DNA phosphodiesterase 1 (TDP1): qHTS in cells in absence of CPT | DT40 Tdp1-/- hTDP1 cells, no CPT, ATP luminescence, 48 h | Potency, µM (doses to about 46.2 µM), for inactives: at the top dose activity change, negative = growth inhibition, usual class: inhibitors | 420,000 tested, 15% active | AID 686978, 2013; further: potency means the concentration at half of the fitted maximal effect; nearly all actives have a fitted effect of over 55% in size
#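 No-CPT arm: Tdp1-/-;hTDP1 DT40 cells (400/well) plus compounds, incubated ≥48 hr at 37 °C. Readout CellTiter-Glo luminescence.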
# ALOX12 inh = inhibitors of human 12S-lipoxygenase ALOX12 | P18054 | purified 12hLO, xylenol orange hydroperoxide absorbance | Potency, µM (series often up to 108 µM), for the others: top-dose activity change, negative = inhibition, actives largely listed as inhibitors | 580,000 tested, 1.1% active | AID 1671190; further: potency means the concentration at half of the fitted maximal effect
# Target sequence (P18054 whole entry, looked up): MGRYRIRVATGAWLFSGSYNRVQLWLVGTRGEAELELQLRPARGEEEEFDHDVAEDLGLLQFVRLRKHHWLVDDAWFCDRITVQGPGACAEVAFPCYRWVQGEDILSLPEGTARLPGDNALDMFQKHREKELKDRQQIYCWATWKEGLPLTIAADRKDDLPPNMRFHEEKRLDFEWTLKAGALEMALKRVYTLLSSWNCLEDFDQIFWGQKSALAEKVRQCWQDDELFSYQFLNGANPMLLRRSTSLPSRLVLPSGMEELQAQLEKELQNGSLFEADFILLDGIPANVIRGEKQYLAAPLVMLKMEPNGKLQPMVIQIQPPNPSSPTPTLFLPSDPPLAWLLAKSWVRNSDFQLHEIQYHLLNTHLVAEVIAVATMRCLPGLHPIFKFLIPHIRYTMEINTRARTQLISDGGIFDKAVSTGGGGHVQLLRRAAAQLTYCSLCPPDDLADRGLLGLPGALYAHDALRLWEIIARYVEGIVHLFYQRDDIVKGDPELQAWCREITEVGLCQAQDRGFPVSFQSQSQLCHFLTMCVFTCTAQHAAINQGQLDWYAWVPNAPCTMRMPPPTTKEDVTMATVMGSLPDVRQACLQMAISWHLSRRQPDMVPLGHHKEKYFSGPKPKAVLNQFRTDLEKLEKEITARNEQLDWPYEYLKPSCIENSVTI
#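 Hydroperoxide product was detected by ferrous iron/xylenol orange as the 573 to 405 nm absorbance ratio. Arachidonic acid at 40 uM (final) was turned over for 30 min at room temperature by 150 nM human 12hLO, pH 7.0 Hepes buffer, after 15 min compound preincubation.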
# HT1080 IDH1KD tx = kills HT-1080 cells with IDH1 knockdown | 360,000 tested, 2% active | Potency, µM (titrated, usually from 46.1 µM), without a hit: at the top dose activity, negative = toxicity, hits mostly cytotoxic | HT-1080 IDH1 knockdown viability, ATP luminescence, 48 h | AID 686971;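 further: potency means the concentration at half of the fitted maximal effect; 0% = DMSO wells and -100% = cell-free medium wells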
#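 HT-1080-IDH1KD cells (IDH1 knocked down), 750/well in RPMI with 5% FBS, treated with compound 48 h at 37 degrees C. Viability by CellTiter-Glo luminescence, normalised to DMSO and no-cell wells; concentration-response curves classed.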
# DT40 TDP1 CPT = DT40-hTDP1 cell growth loss with CPT; chicken DT40 Tdp1-/-;hTDP1 cells + 20 nM CPT, ATP luminescence, 48 h; Potency, µM (highest dose often 46.2 µM), without a hit: at the top dose activity change, negative = growth inhibition, actives largely listed as inhibitors; 420,000 tested, 12% active; further: potency means the concentration at half of the fitted maximal effect; nearly all actives have a fitted effect of over 55% in size
#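 Cell growth measured by CellTiter-Glo luminescence after a minimum 48 h, 37 C compound exposure with 20 nM CPT in Tdp1-knockout DT40 cells stably expressing hTDP1, seeded 400/well; qHTS titration format.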
# HT1080-NT tox = kills 2HG-producing HT-1080-NT fibrosarcoma cells; HT-1080-NT fibrosarcoma viability, CellTiter-Glo ATP luminescence, 48 h; Potency, µM (highest dose often 46.1 µM), inactives show at the highest dose activity, negative = less viability, actives largely listed as cytotoxic; 360,000 tested, 1.6% active;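 further: NT is the 2HG producing partner of a matched IDH1 knockdown line; potency means the concentration at half of the fitted maximal effect; 0% = DMSO-treated cells and -100% = media-only wells without cells; nearly all actives have a fitted effect of over 55% in size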
#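 HT-1080-NT; 750 cells/well; 5% FBS RPMI; 48 h compound, 37 degrees C; CellTiter-Glo luminescence; curve fitting and curve-class assignment.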
# IL1B secr inh = inhibitors of inflammasome signaling (IL-1 beta secretion). THP-1 LPS/ATP IL-1B secretion, AlphaLISA, 16 h; active compounds read low. activity change, % at 57.5 µM. 360,000 tested, 4.7% active. AID 743279; in the data active means activity change below about -50%; inconclusive means mostly about -30% to -49%
#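 Secreted IL-1B measured by AlphaLISA bead assay after 16 h compound exposure of THP-1 cells; compounds (final up to 57.5 uM) added 1 h before LPS (250 ng/mL) and ATP (1.25 mM) stimulation; lower signal means less secretion.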
# Active calls of the source: *; ? = inconclusive; nt = no result shown; ! = a repeat was not active; [ ] = dose if it differs, or a comment. This excerpt belongs to a sample that is enriched for hits. Unless noted, the call rests on the fitted dose curve; in most records, active means well fitted curve in the direction sought with a large enough effect; inconclusive means small, poorly fitted or top-dose-only effect, or another doubt; inactive means no such curve, though single readings can be large; an effect the other way counts as inactive or inconclusive. Unless noted, on the % scale 0 is the no-effect control and ±100 the full control effect.
SMILES,DT40 TDP1 no CPT,ALOX12 inh,HT1080 IDH1KD tx,DT40 TDP1 CPT,HT1080-NT tox,IL1B secr inh
Cc1cc(C)c2nc(N(Cc3cccnc3)C(=O)c3ccc(S(=O)(=O)N(C)C)cc3)sc2c1,18.4µM*,-3.4%,nt,?,nt,nt
COC(=O)c1c(C)oc2ccc(NS(=O)(=O)c3cc(OC)ccc3OC)cc12,10.3µM*,0.0%,?,10.3µM*,?,8.2
COC(=O)[C@H](Cc1ccc(O)cc1)NC(=O)Cn1cnc(C(=O)Nc2ccc(C)c(C)c2)n1,-20.5%,9.8%,5.1%,-17.4%,4.7%,24.1
CCOC(=O)C1(C)C=C(Nc2ccc(C(C)=O)cc2)C(=O)N1c1ccc(C(C)=O)cc1 (stereo not drawn),nt,77.5%,nt,nt,nt,nt
O=C(N/N=C/c1sc(N2CCOCC2)nc1-c1ccccc1)c1cccc(S(=O)(=O)N2CCCC2)c1,4.61µM*,-13.4%,?,2.59µM*,-3.5%,55.9
CCOC(=O)c1ccc(NC(=O)c2cnn(-c3ccc(C)cc3C)c2C2CCN(C(=O)OC(C)(C)C)CC2)cc1,16.4µM*,-16.8%,nt,?,nt,nt
CC(C)c1nc(NCc2ccccc2Cn2cccn2)c2cnn(C)c2n1,nt,2.7%,nt,nt,nt,nt
O=C(C1=C[C@@H](c2ccccc2)C[C@@H](OCc2ccc(CO)cc2)O1)N1CCCCCCC1,?,-11.7%,-1.5%,?,-0.8%,-11.0
CCn1c(/C=C/c2ccccc2Cl)nc2ccccc2c1=O,16.4µM*,?,0.0%,?,-4.8%,?
CCOc1cccc2cc(-c3cc(=O)oc4cc(O)ccc34)c(=O)oc12,nt,17.4%,nt,nt,nt,nt
COCCNc1nc2c([S+](=O)([O-])c3ccc(Br)cc3)nnn2c2ccccc12,nt,3.7%[6.33 µM],nt,nt,nt,nt
CN(C)c1ccc(C=c2c3cc([N+](=O)[O-])ccc3n3c2cc(-c2ccccc2)[n+]3C)cc1,2.59µM*,7.94µM*,10.3µM*,2.91µM*,?,-115.0*
Cc1cccc(OCC(=O)Nc2nc3c(s2)CC(C(C)(C)C)CC3)c1C (stereo not drawn),18.4µM*,?,nt,16.4µM*,nt,nt
CCn1cc(CN(C)C(=O)CSc2nc(-c3ccco3)cc(C(F)(F)F)n2)c(C)n1,23.1µM*,-10.6%,-24.4%,?,-10.1%,8.4
COc1ccc(S(=O)(=O)NCC2CCC(C(=O)N[C@@H](C)C(=O)NCc3ccco3)CC2)cc1 (stereo partly drawn),nt,-13.3%,nt,nt,nt,nt
Cc1ccc2nc(C3CCCCC3)c(Cc3ccsc3)n2c1,9.2µM*,?,?,13µM*,-29.7%,-11.4
Fc1cccc(-c2cc3nc4c(c(N5CCOCC5)n3n2)CCCC4)c1,?,-8.4%,10.3%,18.4µM*,1.7%,-3.3
COc1ccc(/C=N/NC(=O)c2cccnc2)cc1CN1CCOCC1,-2.5%,-5.4%,-3.8%,10.9%,0.5%,48.7
CC1CCN(S(=O)(=O)c2ccc3c(ccn3CCC(=O)N3CCCCC3)c2)CC1,6.51µM*,-15.1%,-5.6%,?,-4.5%,-7.2
COc1cc(/C=C2\SC(c3ccc(C)cc3)=NC2=O)cc(OC)c1OC,-29.0%,nt,14.8%,-4.6%,4.7%,27.4
Cn1c(=O)c2c(nc(N3CCOCC3)n2Cc2c(F)cccc2Cl)n(C)c1=O,23.1µM*,0.1%,14.4%,20.6µM*,6.2%,6.1
CCCCC[C@H](C)N1C[C@@H](COCc2ccccc2)Oc2cc(N3CCC[C@H]3CO)ccc2S1(=O)=O,?,0.4%,?,?,?,-23.4
O=C1CN(C(=O)c2ccnc(-c3nnc4ccc(Nc5ccccc5)nn34)c2)CCN1,nt,2.6%[176 µM],nt,nt,nt,nt
COc1ccc2c(c1)c(C(=O)N/N=C/c1cccc(O)c1)c(C)n2C,10.3µM*,-5.4%,13.3%,18.4µM*,18.6%,-8.8
COc1ccc(C[C@@H]2CN3C(=NC[C@@H]3Cc3ccc(O)cc3)N2C[C@H](C)NC(=O)CCC2CCCCC2)cc1,5.17µM*,nt,-6.6%,5.8µM*,-9.9%,?
SMILES,DT40 TDP1 no CPT,ALOX12 inh,HT1080 IDH1KD tx,DT40 TDP1 CPT,HT1080-NT tox,IL1B secr inh
COc1cccc(CC2(CO)CCCN(Cc3ccc(C)s3)C2)c1 (stereo not drawn),?,-25.4%,-14.3%,-17.8%,1.8%,-6.2
O=C1C=CN2CCOCC2C1 (stereo not drawn),-2.7%,2.5%,12.2%,5.1%,-1.7%,18.2
Cc1noc([C@@H]2CN(C(=O)COc3ccccc3)C[C@H]2CO)n1,nt,28.5%,nt,nt,nt,nt
COC(=O)c1sc(N)c(C(=O)OC)c1CSc1nnc(-c2ccccc2Cl)n1C,?,-5.3%,-10.5%,-17.3%,-5.8%,14.6
O=C(Nc1ccc(F)cc1)c1nc[nH]c1C(=O)Nc1ccccc1[N+](=O)[O-],1.3µM*,-4.1%,10.4%,?,7.9%,10.4
COc1ccc2c(c1)-c1c(ssc1=S)C(C)(C)N2S(=O)(=O)c1ccc(C)cc1,5.17µM*,?,6.51µM*,14.6µM*,?,9.6
CC1COc2c(N3CCN(C)CC3)c(F)cc3c(=O)c(C(=O)O)cn1c23 (stereo not drawn),13µM*!,-9.3%[57.4 µM],6.1%,20.6µM*!,0.9%,-21.1
Cc1sc(NC(=O)c2ccccc2F)c(CN2CCCCC2C)c1C (stereo not drawn),11.6µM*,?,11.4%,18.4µM*,7.6%,0.6
CCOC(=O)c1[nH]c(C)c(C(=O)OCC(=O)N(Cc2ccccc2)C(C)C)c1C,14.6µM*,2.0%,-16.3%,?,-13.8%,?
CC(=O)Oc1ccc(N(C(C)=O)S(=O)(=O)c2ccc3ccccc3c2)cc1,20.6µM*,-0.8%,1.6%,?,-23.4%,?
COc1ccc(OC)c(NC(=S)NCCSc2ccc(C)cc2)c1,16.4µM*,?,-0.4%,?,5.2%,-10.1
CC(C)n1nc(C(=O)Nc2ccc(Oc3ccccc3)cc2)c2ccccc2c1=O,nt,0.0%,nt,nt,nt,nt
COC(=O)CNC(c1ccccc1)c1cc(Br)ccc1NS(=O)(=O)c1ccccc1 (stereo not drawn),-4.9%,17.4%,17.6%,21.0%,12.7%,10.8
CCOc1cc(N2CCOCC2)c(OCC)cc1NC(=O)CN1CCC(Cc2ccccc2)CC1,?,-10.2%,0.1%,23.1µM*,-0.8%,?
O=C(c1ccc([N+](=O)[O-])o1)N1CCN(c2nc3c(F)cc(F)cc3s2)CC1,?,5.6%,8.8%,?,8.5%,-71.1*
COCC(=O)N[C@H]1C[C@@H](CO)N(Cc2ccccn2)C1,nt,59.9%,nt,nt,nt,nt
CCNc1nc(N2CCCN(C)CC2)nc2cc(OC)c(OC)cc12,11.2µM*,nt,-23.2%,11.2µM*,-24.6%,nt
COc1ccc(-c2nnc(C[C@@H]3C[C@@H](C(C)C)[C@H](CNCc4ccco4)C=C3C)o2)cc1,nt,44.4%,nt,nt,nt,nt
